# PubChem BioAssay (Tox21)
# Several values for one entry are separate records, joined by “and”; a condition that tells them apart may be missing. Equal entries are not always repeated. Results filed as inconclusive are left out. More than one record can exist for a structure, and the calls need not agree. Activity calls are given as the source filed them. Calls follow the shape of the dose curve; as a rule, active = well fitted cell-killing curve with a large enough effect in the repeat runs (not every such curve was filed as active); inconclusive = weak or mixed curves, or effect the other way; inactive = no such curve, though single readings can be large or run the other way.
# Assay: qHTS assay to identify small molecule antagonists of the estrogen related receptor signaling pathway with the pleiotropic PPARgamma coactivator (PGC) from Tox21 10K library - cell viability counter screen (AID 1224840); also: nearly all actives have a fitted effect of over 40% in size
# Details: PGC/ERR reporter cells viability, CellTiter-Fluor, 17.5 h; series mostly up to 92.4 µM; viability change, negative = cytotoxic: at the top concentration
# Description: National Center for Advancing Translational Sciences [NCATS]
# NIH Chemical Genomics Center [NCGC]
# U.S. Environmental Protection Agency [EPA]
# National Institutes of Environmental Health Sciences [NIEHS]
# National Toxicology Program [NTP]
# U.S. Food and Drug Administration [FDA]
# Estrogen related receptors (ERRs), the first orphan nuclear receptors discovered, play an important role in the control of cellular energy metabolism. ERRs are required for high-energy production in response to the environmental challenges. The pleiotropic PPARgamma coactivator (PGC) is a major partner of ERR and a key regulator in energy homeostasis. Together they have been implicated in the etiology of metabolic disorders such as Type 2 diabetes and metabolic syndrome. ERR-alpha was also identified as an adverse marker for breast cancer progression; ERR-alpha-positive tumors have a poor prognosis. To screen and to identify environmental compounds that perturb the ERR and PGC/ERR signaling pathways could provide valuable information for potential therapeutic or preventive measures in the treatment of metabolic disease. To differentiate true PGC/ERR antagonists or agonist from cytotoxic substances, the assay is multiplexed with cell viability assay.
# Tox21 Assay Protocol Summary:
# The PGC/ERR cells were dispensed at 2,000 cells/5 ul/well in 1536-well white plates using a Multidrop dispenser. After the assay plates were incubated at a 37 C/5% CO2 incubator for 6 hours, 23 nL of compounds dissolved in DMSO, positive and negative controls or DMSO only was transferred to the assay plate by a pin tool. The plates were incubated at 37 C for 17.5 hours. 1 ul/well of CellTiter-Fluor reagent was added into the assay plates using a Flying Reagent Dispenser. After 30-minute incubation at 37 C/5% CO2, the fluorescence intensity in the plates was measured using a ViewLux plate reader.
# % is scaled to controls: 0 for no effect and ±100 for the full control effect; potency is read from the fitted curve at half-maximal effect.
SMILES,"viability change, negative = cytotoxic",Potency
NC(=O)C(Cl)(Cl)Cl,0.291% (inactive),–
CC(C)=CCOc1c2occc2cc2ccc(=O)oc12,-0.566% [at 42.5 µM] (inactive),–
C/C=C/C=O,0.302% (inactive),–
CCn1cc[n+](C)c1,–,inactive and 55 µM (active)
O=C(O)C1(c2ccc3c(c2)OC[C@H](Cc2ccc(-c4ccccc4)cc2)[C@H]3O)CCCC1,-26.1% (inactive),–
CCOC(=O)COc1cc(-c2nn(C)c(OC(F)F)c2Cl)c(F)cc1Cl,1.06% (inactive),–
NCCCNCCCN,-5.71% (inactive),–
O=C(NC(=O)c1c(F)cccc1F)Nc1ccc(OC(F)(F)C(F)OC(F)(F)F)c(Cl)c1 (stereo not given),-0.436% [at 42.5 µM] (inactive),–
CCOC(=O)[C@]1(c2ccccc2)Oc2ccccc2[C@@H]1N,-7.29% (inactive),–
ClCCCCBr,-2.69% (inactive),–
O=C(O)COc1ccc(Cl)cc1,1.07% (inactive),–
CCCCC(O)(Cn1cncn1)c1ccc(Cl)cc1Cl (stereo not given),–,54.4 µM (active)
CN1C(=O)C(O)N=C(c2ccccc2)c2cc(Cl)ccc21 (stereo not given),-11.4% (inactive),–
II,-18.2% (inactive),–
O=C1CN=C(c2ccccc2)c2cc(Cl)ccc2N1CC1CC1,-20.5% (inactive),–
CCOc1nc(F)cc2nc(S(=O)(=O)Nc3c(Cl)cccc3Cl)nn12,-9.39% (inactive),–
Clc1cccc2ccccc12,1.13% (inactive),–
O=C(CBr)Nc1ccc(Cl)cc1C(=O)c1ccccc1F,-12.7% [at 42.5 µM] (inactive),–
COC(=O)c1cncn1C(C)c1ccccc1 (stereo not given),0.93% [at 42.5 µM] (inactive),–
Cl/C=C\Cl,7.1% (inactive),–

SMILES,"viability change, negative = cytotoxic",Potency
O=C1NCN(c2ccccc2)C12CCN(CCCOc1ccc(F)cc1)CC2,-29% [at 42.5 µM] (inactive),–
CO/C=C(/C(=O)OC)c1ccccc1COc1cccc(C(F)(F)F)n1,-23.9% (inactive),–
CC(=O)C(C)(C)C,-6.81% (inactive),–
CC1Sc2c(C(=O)O)c(=O)c3cc(F)c(N4CCNCC4)cc3n21 (stereo not given),0.417% [at 42.5 µM] (inactive),–
Clc1cc(Cl)c(Cl)c(Cl)c1,3.24% (inactive),–
c1ccc(C2CC2)c(OCC2=NCCN2)c1,14.4% [at 42.5 µM] (inactive),–
C=CC(=O)OC,4.27% (inactive),–
CNC(C)Cc1ccccc1OC (stereo not given),-4.39% [at 42.5 µM] (inactive),–
Cc1cc(=O)[nH]o1,4.37% (inactive),–
CN1C(=O)NC(=O)C(C)(C2=CCCCC2)C1=O (stereo not given),-4.09% [at 42.5 µM] (inactive),–
Cn1sc(Cl)cc1=O,2.74% (inactive),–
ClC=C(Cl)Cl,-1.18% (inactive),–
CC(=O)NC1CCSC1=O (stereo not given),14.2% [at 42.5 µM] (inactive),–
CN1[C@@H]2CC[C@H]1CC(OC(=O)c1cc(Cl)cc(Cl)c1)C2 (stereo not given in full),8.82% [at 42.5 µM] (inactive),–
Nc1nc(N)nc(N)n1,-0.373% (inactive),–
C=C(C#N)CCC#N,3.89% (inactive),–
ClCC(Br)CBr (stereo not given),2.96% (inactive),–
COP(=S)(OC)Oc1cc(Cl)c(I)cc1Cl,5.17% (inactive),–
C[C@H]1CNCCc2ccc(Cl)cc21,3.29% [at 42.5 µM] (inactive),–
CN(C)c1ccc(N(C)C)cc1,-7.99% (inactive),–
